In PubChem BioAssay (NCATS):
Results filed as inconclusive are left out. Calls of active or inactive are those of the source. Calls come from the whole dose curve; as a rule, active = well fitted curve in the direction sought with a large enough effect; inconclusive = small, poorly fitted or top-dose-only effect, or another doubt; inactive = no such curve, though single readings can be large; an effect the other way counts as inactive or inconclusive.

Assays:
[1] = tested on: Zika virus NS2B-NS3 protease (linked construct); experiment: Primary screen NINDS Rhodamine qHTS for Zika virus inhibitors (AID 1347160); note: nearly all actives have a fitted effect of over 55% in size
Summary of the method: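 Percent inhibition, normalized to uninhibited and enzyme-free controls, is fitted to a 4-parameter Hill equation. Fluorescence change comes from a 15-min cleavage of 1.5 microM bis-peptide Rhodamine110 substrate by 25 nM linked NS2B-NS3 at room temperature.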

[2] = OV-KATE Cancer Cell Toxicity qHTS against the NCATS CANVASS Library (AID 1347345)
Summary of the method: (§1)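 1000 cells/well seeded and rested 4 h at 37 °C before pin transfer of compounds in an 11-pnt series. Exposure 72 h at 37 °C/5% CO2; viability by CellTiter-Glo luminescence after 15 min at room temperature.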

[3] = HPAF-II Cancer Cell Toxicity qHTS against the NCATS CANVASS Library (AID 1347346); note: series mostly up to about 38 µM; nearly all actives have a fitted effect of over 55% in size
Summary of the method: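 HPAF-II cells were seeded at 1000 cells/well, allowed to settle for 4 h at 37 degrees C, then exposed to compounds in an 11-point series for 72 h. Viability was read by CellTiter-Glo luminescence.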

[4] = UWB1.289 Cancer Cell Toxicity qHTS against the NCATS CANVASS Library (AID 1347347); note: series mostly up to about 38 µM; nearly all actives have a fitted effect of over 60% in size
Summary of the method: as §1

[5] = OV-SAHO Cancer Cell Toxicity qHTS against the NCATS CANVASS Library (AID 1347348); note: series mostly up to about 38 µM; nearly all actives have a fitted effect of over 55% in size
Summary of the method: as §1

[6] = SW1088 Cancer Cell Toxicity qHTS against the NCATS CANVASS Library (AID 1347350); note: nearly all actives have a fitted effect of over 75% in size
Summary of the method: as §1

[7] = U-118MG Cancer Cell Toxicity qHTS against the NCATS CANVASS Library (AID 1347351); note: series mostly up to about 38 µM
Summary of the method: as §1

[8] = COV-362 Cancer Cell Toxicity qHTS against the NCATS CANVASS Library (AID 1347352); note: series mostly up to about 38 µM
Summary of the method: (§2)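 Cells were seeded at 1000 per well and allowed to settle 4 hours at 37 degrees C before pin transfer of compounds as an 11-point series. Viability was read by CellTiter-Glo luminescence after 72 hours' exposure.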

[9] = A2780 Cisplatin Sensitive Ovarian Cancer Cell Toxicity qHTS against the NCATS CANVASS Library (AID 1347353); note: nearly all actives have a fitted effect of over 60% in size
Summary of the method: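 A2780 cisplatin-sensitive cells (750 per well) were seeded, left 4 h at 37 °C, then pin-dosed in an 11-point series. After 72 h at 37 °C/5% CO2, viability was measured as ATPLite luminescence.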

[10] = UWB1.289-WTBRCA1 Cancer Cell Toxicity qHTS against the NCATS CANVASS Library (AID 1347354)
Summary of the method: as §2

[11] = HEK-293 Cancer Cell Toxicity qHTS against the NCATS CANVASS Library (AID 1347355); note: series mostly up to about 46 µM; nearly all actives have a fitted effect of over 65% in size
Summary of the method: as §2

[12] = HPAF-II 24hr Apoptosis Induction qHTS against the NCATS CANVASS Library (AID 1347356)
Summary of the method: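 HPAF-II cells (500/well) in DMEM + 10% FBS were treated with an 11-point compound series for 24 hours at 37 degrees C. Caspase-3/7 activity was then read by Caspase-Glo DEVD luminescence after 15 min.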

[13] = HEK293 18hr Apoptosis Induction qHTS against the NCATS CANVASS Library (AID 1347357)
Summary of the method: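 HEK293 cells (500 per well, DMEM with 10% FBS) were treated with natural products, incubated 18 hours at 37 degrees C, then caspase-3/7 activity was read by Caspase-Glo luminescence after 15 min at room temperature.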

[14] = HPAF-II 12hr Apoptosis Induction qHTS against the NCATS CANVASS Library (AID 1347358)
Summary of the method: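 HPAF-II cells (500/well, DMEM + 10% FBS) were exposed to compounds for 12 hours at 37 degrees C. Caspase-3/7 activity was then read by Caspase-Glo 3/7 luminescence after 15 min at room temperature.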

[15] = HEK293 24hr Apoptosis Induction qHTS against the NCATS CANVASS Library (AID 1347359)
Summary of the method: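 Caspase-3/7 activation measured as luminescence from the DEVD-based Caspase-Glo reagent, 15 min at room temperature, following 24-hour compound treatment of HEK293 cells.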

[16] = HEK293 12hr Apoptosis Induction qHTS against the NCATS CANVASS Library (AID 1347361)
Summary of the method: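 Read-out: Caspase-Glo 3/7 luminescence (DEVD substrate), 15 min RT. Preceded by 12 h compound exposure of HEK293, 500 cells/well, 11-pt qHTS titration; doxorubicin titration as control.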

[17] = tested on: NAD(P)H diaphorase (Clostridium kluyveri); experiment: Diaphorse counterscreen qHTS: Assay Interference Panel against the NCATS CANVASS Library (AID 1347362)
Summary of the method: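 Counterscreen for coupling-enzyme interference: resorufin fluorescence from resazurin/NADH turnover, read after 5 min at room temperature. Compounds were tested over an 11-point series after 15 min dark preincubation with diaphorase in PBS-Tween.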

[18] = target: Luciferin 4-monooxygenase (Photinus pyralis) (UniProt P08659); experiment: Firefly luciferase counterscreen qHTS: Assay Interference Panel against the NCATS CANVASS Library (AID 1347363); note: series mostly up to about 57 µM
Summary of the method: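 Luminescence inhibition readout: compounds (11-point qHTS) sat 15 min at room temperature with substrate mix (0.013 mM luciferin and ATP), then firefly luciferase was added and signal read 5 min later.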

[19] = KB-8-5-11 Cancer Cell Toxicity qHTS against the NCATS CANVASS Library (AID 1347364); note: series mostly up to about 46 µM; nearly all actives have a fitted effect of over 75% in size
Summary of the method: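 KB-8-5-11 cells (500/well) in DMEM + 10% FBS were exposed to compounds in an 11-point qHTS series for 72 hr at 37C, 5% CO2. Viability was read by CellTiter-Glo luminescence.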

[20] = SDT Cancer Cell Toxicity qHTS against the NCATS CANVASS Library (AID 1347365);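 note: SDT canine glioma cells 500 per well in 1536 well plates; series mostly up to about 46 µM; nearly all actives have a fitted effect of over 60% in size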
Summary of the method: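 SDT canine glioma cells (500 cells/well) were exposed to compounds in an 11-point series for 72 hr at 37C, 5% CO2; viability was read as ATP content by CellTiterGlo luminescence.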

[21] = KB-3-1 Cancer Cell Toxicity qHTS against the NCATS CANVASS Library (AID 1347366); note: series mostly up to about 46 µM; nearly all actives have a fitted effect of over 75% in size
Summary of the method: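 KB-3-1 cells (500 cells/well) in DMEM + 10% FBS were treated with compounds for 72 hr at 37C, 5% CO2. Viability was read as CellTiter-Glo luminescence after 10 minutes at room temperature.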

Measured: Potency

Chain of Luciferin 4-monooxygenase (Photinus pyralis) (P08659 whole entry, looked up): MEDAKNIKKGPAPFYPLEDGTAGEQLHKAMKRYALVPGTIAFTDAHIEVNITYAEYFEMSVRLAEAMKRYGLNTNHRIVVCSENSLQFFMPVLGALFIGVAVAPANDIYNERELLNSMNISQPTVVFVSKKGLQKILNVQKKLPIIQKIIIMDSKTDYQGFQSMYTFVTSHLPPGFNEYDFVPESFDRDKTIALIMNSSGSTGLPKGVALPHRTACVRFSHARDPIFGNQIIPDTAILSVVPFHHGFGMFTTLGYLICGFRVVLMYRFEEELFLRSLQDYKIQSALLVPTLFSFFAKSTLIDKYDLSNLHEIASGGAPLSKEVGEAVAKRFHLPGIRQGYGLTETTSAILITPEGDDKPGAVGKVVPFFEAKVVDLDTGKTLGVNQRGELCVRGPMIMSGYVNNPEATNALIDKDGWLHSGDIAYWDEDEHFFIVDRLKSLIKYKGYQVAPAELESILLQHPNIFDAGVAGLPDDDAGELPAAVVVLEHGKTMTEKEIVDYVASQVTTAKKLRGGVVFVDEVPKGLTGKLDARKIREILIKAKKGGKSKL

O=C(O)Cc1c[nH]c2ccccc12
inactive: all assays above
